Assay results reported in the supplement of paper PMC10849652.
About 7,900 targets were measured; listed, in parts, are those with a hit and a random draw of the rest. About 0.6% of all pairs of compound and target were hits. A number with no mark means an inactive call.

How the values were obtained:
Assay in all cases: log2 fold change, soluble protein after heating vs DMSO (PISA); higher = thermal stabilisation; K562 cells, 10 uM, 30 min; active = over 0.2 and 3.5 SD of the protein, either way, in both replicates (recomputed)
[1] = compound: CC1=C(C=C(C=C1)NC(=O)C2=CC(=CC=C2)C(C)(C)C#N)NC3=CC4=C(C=C3)N=CN(C4=O)C
Method in brief: (§1)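 Values are thermal stability changes relative to control samples and are taken from duplicates. They are stated as log2 fold changes. Before quantification by TMTpro 16plex LC-MS/MS with equalised channel sums, K562 cells at 2×10^6 cells/mL were treated with 10 μM compound for 30 min, heated in aliquots for 3 min across 48°C-58°C, pooled, extracted in PBS with 0.5% NP-40 at 4°C, and centrifuged at 21,000xg for 90 min to give the soluble supernatant.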

[2] = compound: CC1=C(C=C(C=C1)NC(=O)C2=CC(=CC=C2)N(C)C)NC(=O)C3=CC=C(C=C3)O
Method in brief: as §1

[3] = compound: CC1=CC=C(C=C1)SC2=C3C=C(SC3=CN=C2)C(=O)N
Method in brief: as §1

[4] = compound: CC1=NC(=CC=C1)C2=C(N=C(N2)C(C)(C)C)C3=CC4=NC=CN=C4C=C3
Method in brief: as §1

[5] = compound: CCCCN(Cc1ccc(C(=O)NO)cc1)C(=O)Nc1ccccc1 [Nexturastat A]
Method in brief: as §1

[6] = compound: CCCS(=O)(=O)Nc1ccc(F)c(C(=O)c2c[nH]c3ncc(-c4ccc(Cl)cc4)cc23)c1F [vemurafenib]
Method in brief: as §1

[7] = compound: CCCS(=O)(=O)Nc1ccc(F)c(C(=O)c2c[nH]c3ncc(Cl)cc23)c1F
Method in brief: as §1

[8] = compound: CCCc1cc(C)[nH]c(=O)c1CNC(=O)c1cc(-c2ccnc(N3CCN(C)CC3)c2)cc2c1cnn2C(C)C
Method in brief: as §1

[9] = compound: CCN(CC)Cc1ccc2cc(COC(=O)Nc3ccc(C(=O)NO)cc3)ccc2c1 [givinostat]
Method in brief: as §1

[10] = compound: CCN(CCCOc1ccc2c(Nc3cc(CC(=O)Nc4cccc(F)c4)[nH]n3)ncnc2c1)CCOP(=O)(O)O [barasertib]
Method in brief: as §1

Chain of UniProt P42226 (P42226 whole entry, looked up): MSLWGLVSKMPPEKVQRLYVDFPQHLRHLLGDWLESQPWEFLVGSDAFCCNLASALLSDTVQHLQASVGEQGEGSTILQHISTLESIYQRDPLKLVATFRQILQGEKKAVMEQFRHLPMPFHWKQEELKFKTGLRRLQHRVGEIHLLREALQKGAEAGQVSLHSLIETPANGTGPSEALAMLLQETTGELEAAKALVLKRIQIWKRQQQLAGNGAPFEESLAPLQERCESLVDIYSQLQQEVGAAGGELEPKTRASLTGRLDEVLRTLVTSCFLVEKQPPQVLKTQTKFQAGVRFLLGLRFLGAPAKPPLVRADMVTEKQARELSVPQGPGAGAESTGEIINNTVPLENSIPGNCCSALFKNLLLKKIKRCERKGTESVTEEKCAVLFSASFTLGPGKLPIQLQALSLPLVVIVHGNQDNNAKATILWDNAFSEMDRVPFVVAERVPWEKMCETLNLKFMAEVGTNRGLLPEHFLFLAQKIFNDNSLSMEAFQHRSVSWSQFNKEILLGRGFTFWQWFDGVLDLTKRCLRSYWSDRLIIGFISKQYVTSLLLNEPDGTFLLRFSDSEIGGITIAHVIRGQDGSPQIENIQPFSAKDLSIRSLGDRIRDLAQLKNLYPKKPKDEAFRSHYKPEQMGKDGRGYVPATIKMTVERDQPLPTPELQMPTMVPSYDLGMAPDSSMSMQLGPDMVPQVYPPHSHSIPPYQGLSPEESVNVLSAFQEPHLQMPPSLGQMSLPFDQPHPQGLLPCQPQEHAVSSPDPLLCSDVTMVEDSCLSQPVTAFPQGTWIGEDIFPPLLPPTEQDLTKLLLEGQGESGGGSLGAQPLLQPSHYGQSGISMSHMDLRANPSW
Chain of UniProt Q7L7X3 (Q7L7X3 whole entry, looked up): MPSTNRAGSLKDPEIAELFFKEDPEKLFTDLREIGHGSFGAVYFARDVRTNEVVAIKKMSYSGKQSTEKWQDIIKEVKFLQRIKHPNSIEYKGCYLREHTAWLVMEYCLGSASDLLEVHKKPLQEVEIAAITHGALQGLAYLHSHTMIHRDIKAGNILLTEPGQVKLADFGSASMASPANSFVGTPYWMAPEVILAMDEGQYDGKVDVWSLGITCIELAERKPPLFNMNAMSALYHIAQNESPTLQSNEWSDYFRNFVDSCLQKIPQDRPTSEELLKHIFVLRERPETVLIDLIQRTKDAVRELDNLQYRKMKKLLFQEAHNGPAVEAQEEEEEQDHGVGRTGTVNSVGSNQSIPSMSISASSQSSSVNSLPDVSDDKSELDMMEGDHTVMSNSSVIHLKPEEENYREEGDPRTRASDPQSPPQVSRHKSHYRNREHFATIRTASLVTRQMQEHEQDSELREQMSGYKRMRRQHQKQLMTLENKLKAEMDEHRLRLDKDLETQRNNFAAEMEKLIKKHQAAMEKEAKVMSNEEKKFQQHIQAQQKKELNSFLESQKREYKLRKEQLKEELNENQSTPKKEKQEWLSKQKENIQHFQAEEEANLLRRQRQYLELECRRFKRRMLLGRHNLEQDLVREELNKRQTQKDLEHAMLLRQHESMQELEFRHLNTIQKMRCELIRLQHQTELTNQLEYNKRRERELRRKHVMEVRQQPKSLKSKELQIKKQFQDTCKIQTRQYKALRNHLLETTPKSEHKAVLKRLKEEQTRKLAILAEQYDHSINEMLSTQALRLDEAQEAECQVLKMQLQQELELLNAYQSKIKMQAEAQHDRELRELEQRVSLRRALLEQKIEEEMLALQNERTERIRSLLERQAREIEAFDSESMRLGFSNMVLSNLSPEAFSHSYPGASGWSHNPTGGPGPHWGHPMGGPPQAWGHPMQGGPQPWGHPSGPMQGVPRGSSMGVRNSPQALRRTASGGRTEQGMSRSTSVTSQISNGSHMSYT
Chain of UniProt O14975 (O14975 whole entry, looked up): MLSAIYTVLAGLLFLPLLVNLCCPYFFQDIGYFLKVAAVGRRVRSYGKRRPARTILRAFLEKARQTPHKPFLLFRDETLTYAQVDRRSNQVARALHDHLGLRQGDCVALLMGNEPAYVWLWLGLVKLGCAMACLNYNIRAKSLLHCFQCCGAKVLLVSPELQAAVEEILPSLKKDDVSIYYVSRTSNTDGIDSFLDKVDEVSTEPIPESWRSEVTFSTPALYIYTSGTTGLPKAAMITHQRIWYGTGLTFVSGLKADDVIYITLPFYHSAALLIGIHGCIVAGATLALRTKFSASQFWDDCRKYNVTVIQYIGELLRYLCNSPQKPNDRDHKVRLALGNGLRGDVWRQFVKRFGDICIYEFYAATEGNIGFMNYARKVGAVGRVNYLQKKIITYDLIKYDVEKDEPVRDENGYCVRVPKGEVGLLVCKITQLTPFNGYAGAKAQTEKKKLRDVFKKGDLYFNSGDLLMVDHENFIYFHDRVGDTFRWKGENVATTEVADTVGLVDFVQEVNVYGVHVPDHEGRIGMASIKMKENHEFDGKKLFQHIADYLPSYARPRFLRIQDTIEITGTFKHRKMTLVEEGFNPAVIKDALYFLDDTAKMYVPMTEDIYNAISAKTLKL
Chain of UniProt P35270 (P35270 whole entry, looked up): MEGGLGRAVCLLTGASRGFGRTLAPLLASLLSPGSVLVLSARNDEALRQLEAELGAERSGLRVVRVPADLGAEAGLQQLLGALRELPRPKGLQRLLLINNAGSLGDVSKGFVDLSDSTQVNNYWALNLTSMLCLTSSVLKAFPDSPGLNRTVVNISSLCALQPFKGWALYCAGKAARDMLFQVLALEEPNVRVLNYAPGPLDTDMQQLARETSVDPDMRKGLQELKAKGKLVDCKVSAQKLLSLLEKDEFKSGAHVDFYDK
Chain of UniProt Q5T5C0 (Q5T5C0 whole entry, looked up): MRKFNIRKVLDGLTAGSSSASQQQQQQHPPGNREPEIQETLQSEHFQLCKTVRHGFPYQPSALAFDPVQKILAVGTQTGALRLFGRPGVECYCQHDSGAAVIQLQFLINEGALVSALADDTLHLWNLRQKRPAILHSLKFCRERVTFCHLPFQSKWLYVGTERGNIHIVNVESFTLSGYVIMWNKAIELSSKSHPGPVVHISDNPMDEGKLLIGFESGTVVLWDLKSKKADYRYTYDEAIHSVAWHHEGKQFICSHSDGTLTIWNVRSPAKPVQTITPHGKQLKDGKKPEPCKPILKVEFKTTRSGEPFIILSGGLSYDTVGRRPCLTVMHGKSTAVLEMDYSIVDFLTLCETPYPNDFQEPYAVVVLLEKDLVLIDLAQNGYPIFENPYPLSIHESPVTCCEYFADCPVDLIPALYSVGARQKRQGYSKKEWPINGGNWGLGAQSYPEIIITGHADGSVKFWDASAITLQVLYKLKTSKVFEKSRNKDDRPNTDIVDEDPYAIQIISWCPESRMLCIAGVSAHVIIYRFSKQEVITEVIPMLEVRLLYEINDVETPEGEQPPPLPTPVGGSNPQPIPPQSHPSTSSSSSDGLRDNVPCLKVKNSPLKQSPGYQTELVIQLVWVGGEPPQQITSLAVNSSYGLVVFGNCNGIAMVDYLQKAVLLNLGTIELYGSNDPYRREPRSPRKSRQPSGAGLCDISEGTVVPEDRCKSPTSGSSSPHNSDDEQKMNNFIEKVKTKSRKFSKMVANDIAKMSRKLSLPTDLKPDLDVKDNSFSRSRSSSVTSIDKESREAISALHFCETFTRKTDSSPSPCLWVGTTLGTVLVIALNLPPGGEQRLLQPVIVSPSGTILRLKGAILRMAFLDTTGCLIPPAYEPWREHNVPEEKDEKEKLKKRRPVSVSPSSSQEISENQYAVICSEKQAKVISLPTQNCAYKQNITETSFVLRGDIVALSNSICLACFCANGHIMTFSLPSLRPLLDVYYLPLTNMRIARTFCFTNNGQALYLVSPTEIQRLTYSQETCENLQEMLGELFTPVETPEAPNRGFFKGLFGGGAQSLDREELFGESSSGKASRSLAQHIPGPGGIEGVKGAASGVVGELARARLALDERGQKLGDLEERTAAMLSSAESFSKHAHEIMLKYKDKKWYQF
Chain of UniProt P08579 (P08579 whole entry, looked up): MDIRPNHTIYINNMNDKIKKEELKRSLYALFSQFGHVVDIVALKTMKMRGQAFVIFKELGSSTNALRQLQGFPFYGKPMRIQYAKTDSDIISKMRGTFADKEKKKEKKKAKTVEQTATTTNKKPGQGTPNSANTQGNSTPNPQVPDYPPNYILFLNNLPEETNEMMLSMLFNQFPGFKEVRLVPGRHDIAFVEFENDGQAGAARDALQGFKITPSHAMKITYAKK
Chain of UniProt Q02447 (Q02447 whole entry, looked up): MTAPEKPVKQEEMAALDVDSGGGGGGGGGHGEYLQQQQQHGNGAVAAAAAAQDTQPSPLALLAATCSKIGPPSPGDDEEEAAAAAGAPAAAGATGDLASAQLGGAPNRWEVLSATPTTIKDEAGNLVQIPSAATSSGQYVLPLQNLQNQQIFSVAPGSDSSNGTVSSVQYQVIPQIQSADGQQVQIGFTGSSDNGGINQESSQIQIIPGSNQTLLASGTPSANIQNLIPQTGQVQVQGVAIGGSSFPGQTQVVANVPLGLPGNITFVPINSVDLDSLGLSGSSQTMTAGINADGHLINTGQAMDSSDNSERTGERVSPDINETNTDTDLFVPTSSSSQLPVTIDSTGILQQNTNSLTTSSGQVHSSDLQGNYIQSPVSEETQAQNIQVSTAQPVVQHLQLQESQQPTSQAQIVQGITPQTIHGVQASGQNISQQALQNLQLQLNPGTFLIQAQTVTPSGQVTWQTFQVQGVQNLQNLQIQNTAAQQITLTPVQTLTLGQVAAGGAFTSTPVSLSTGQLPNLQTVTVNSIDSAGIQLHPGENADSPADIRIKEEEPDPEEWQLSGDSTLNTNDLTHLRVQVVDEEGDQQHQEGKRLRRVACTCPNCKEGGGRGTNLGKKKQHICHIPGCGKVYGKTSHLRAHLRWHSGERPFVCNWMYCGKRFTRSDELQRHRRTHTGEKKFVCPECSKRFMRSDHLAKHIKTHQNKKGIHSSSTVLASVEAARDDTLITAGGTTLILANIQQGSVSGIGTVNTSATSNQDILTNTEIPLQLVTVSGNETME
Chain of UniProt O60493 (O60493 whole entry, looked up): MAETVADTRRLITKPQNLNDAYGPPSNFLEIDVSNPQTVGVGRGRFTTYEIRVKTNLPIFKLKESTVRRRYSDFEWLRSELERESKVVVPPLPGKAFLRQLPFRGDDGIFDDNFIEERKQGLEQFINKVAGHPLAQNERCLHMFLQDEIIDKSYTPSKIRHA

Target	log2 fold change [1]	log2 fold change [2]	log2 fold change [3]	log2 fold change [4]	log2 fold change [5]	log2 fold change [6]	log2 fold change [7]	log2 fold change [8]	log2 fold change [9]	log2 fold change [10]
SLC25A42 (UniProt Q86VD7)	-0.007	0.041	0.038	-0.049	-0.021	-0.015	0.089	-0.054	-0.006	0.001
SPR (UniProt P35270)	0.103	-0.003	0.063	-0.043	-0.069	-0.019	0.019	0.009	-0.004	-0.076
THADA (UniProt Q6YHU6)	0.03	-0.038	0.019	-0.01	-0.021	0.038	0.06	0.039	-0.006	0.07
SNW1 (UniProt Q13573)	-0.035	0.041	-0.017	0	0.074	-0.04	-0.017	-0.045	-0.041	-0.02
TBK1 (UniProt Q9UHD2)	-0.018	-0.03	0.019	-0.007	0.163	-0.012	0.089	0.083	0.065	0.028
TAMM41 isoform 3 (UniProt Q96BW9)	-0.021	-0.013	0.049	0.056	-0.084	-0.006	0.04	-0.062	0.036	0.046
STAT6 (UniProt P42226)	-0.092	-0.111	0.053	0.015	0.044	0.058	0.082	-0.012	0.078	0.001
SUMO1 (UniProt P63165)	-0.064	-0.045	0.4	0.024	-0.142	-0.051	0.657 (active)	-0.071	-0.172	-0.055
STK38 (UniProt Q15208)	0.099	-0.054	0.013	0.004	-0.062	0.091	0.12	0.049	0.048	0.022
SNX2 (UniProt O60749)	0.009	-0.022	0.02	0.012	0.021	0.013	0.052	-0.036	0.073	0.037
TAOK1 (UniProt Q7L7X3)	-0.009	0.007	-0.005	-0.013	0.065	0.023	0.011	-0.048	0.001	0.009
SP3 (UniProt Q02447)	-0.008	-0.126	-0.041	-0.058	-0.003	-0.038	0.012	-0.052	-0.219	0.011
SNX3 (UniProt O60493)	-0.013	-0.064	0.073	-0.004	0.037	0.046	0.122	0.02	0.09	0.045
SP100 isoform 4 (UniProt P23497)	0.02	-0.004	0.072	-0.008	-0.119	-0.019	0.159	0	-0.005	0.003
SRPRA (UniProt P08240)	0.089	-0.06	0.018	0.047	0	0.038	0.069	0.001	0.018	0.04
SNRNP27 (UniProt Q8WVK2)	-0.015	-0.006	-0.008	0.007	-0.02	-0.031	-0.021	-0.361	-0.032	-0.039
SPINDOC (UniProt Q9BUA3)	0.157	0.037	-0.074	-0.139	-0.014	0.113	0.11	-0.013	-0.127	0.129

Target	log2 fold change [1]	log2 fold change [2]	log2 fold change [3]	log2 fold change [4]	log2 fold change [5]	log2 fold change [6]	log2 fold change [7]	log2 fold change [8]	log2 fold change [9]	log2 fold change [10]
SPAG9 (UniProt O60271)	0.023	-0.045	0.002	0.004	0.039	0.028	0.053	0.014	0.06	0.037
STXBP5 (UniProt Q5T5C0)	-0.021	-0.041	-0.007	-0.006	-0.002	-0.038	0.013	-0.006	0.022	-0.004
SPTBN1 (UniProt Q01082)	0.018	0.02	0.004	-0.036	0.088	0.058	0.006	0.051	0.049	0.019
TIMM44 (UniProt O43615)	0.048	-0.028	0.091	0.074	-0.052	-0.002	0.12	-0.096	-0.013	0.055
SRRM2 (UniProt Q9UQ35)	-0.022	0.01	-0.067	0.147	0.156	0.068	0.007	0.01	0.082	-0.041
SPART (UniProt Q8N0X7)	0.007	-0.027	0.055	-0.014	0.005	-0.046	0.088	-0.025	0.001	0.037
TGFBI (UniProt Q15582)	-0.167	0.101	0.062	0.091	-0.082	0.157	-0.044	-0.255	-0.08	0.068
TBC1D20 isoform 3 (UniProt Q96BZ9)	-0.048	0.04	0.128	0.037	0	0.083	0.166	-0.14	0.076	0.034
SSB (UniProt P05455)	-0.02	0.024	-0.026	0.024	0.019	-0.003	0.003	0.036	-0.175	0.074
SRP68 (UniProt Q9UHB9)	0.028	-0.062	0	0.018	0.125	0.063	0.091	0.064	0.075	0.078
SLC27A2 (UniProt O14975)	0.099	-0.042	-0.032	-0.032	-0.013	0.029	0.073	0.008	-0.004	0
SNRPB2 (UniProt P08579)	-0.016	0.007	-0.026	-0.014	-0.015	-0.036	-0.042	-0.048	-0.051	-0.056
SMARCAD1 isoform 2 (UniProt Q9H4L7)	0.028	-0.072	-0.026	0.064	-0.028	0.192	0.101	0.035	0.127	0.089
STK25 (UniProt O00506)	-0.102	0.014	-0.011	0.029	-0.006	-0.021	0.011	-0.052	0.056	0.025
STARD3NL (UniProt O95772)	0.01	-0.002	0.056	0.076	-0.12	0.02	0.048	-0.021	0.009	-0.027
SRSF7 (UniProt Q16629)	0	0.025	-0.115	-0.112	0.193	-0.043	-0.088	0.114	0.059	-0.105
SLC4A2 (UniProt P04920)	0.04	0.008	0.039	-0.017	0.046	0.002	0.035	-0.043	0.037	0.045
